This passage reports ratio activity, negative = inhibition results from PubChem BioAssay (NCATS).

Records with an inconclusive call do not appear. Values without a mark were called inactive. Activity calls are given as the source filed them. The call rests on the fitted dose curve.

A short description of the test: S16 Schwann cell PMP22 intronic element beta-lactamase assay (AID 624044). Further: nearly all actives have a fitted effect of over 15% in size. As to conditions: S16 rat Schwann cells, PMP22 element beta-lactamase FRET, 24 h; ratio activity, negative = inhibition: at 38.3 µM (top of the series) unless noted. An excerpt: Description: Charcot-Marie-Tooth-Association [CMTA] National Center for Advancing Translational Sciences [NCATS] Charcot-Marie-Tooth (CMT) disease was first characterized by Jean-Martin Charcot and Pierre Marie in France and, independently, by Howard Henry Tooth in England in 1886. CMT is one of the most common inherited neurological diseases, affecting approximately 1 in 2,500 Americans. […] The most prevalent type of CMT is known as CMT1A and caused by a duplication of the PMP22 gene which leads to over-expression of this protein. PMP22 is a glycosylated intrinsic membrane protein accounting for 2-5% of the myelin protein content, and its over-expression results in demyelination and subsequently axonal loss. A pair of cellular transcription-based assays was developed in the S16 rat Schwann cell lines (Hai, M., et al., 2002) stably transfected with orthogonal reporters - firefly luciferase (Fluc) and beta-lactamase (beta-Lac) - whose expression is driven by an intronic regulatory element of the PMP22 gene (Jones, E.A., et al., 2011) to recapitulate endogenous expression of PMP22. The current assay employs Blac as a reporter of PMP22 expression. A comprehensive library of approved drugs, the NCGC Pharmaceutical Collection (Huang, R., et al., 2011), was screened in the cross-validating platform of the orthogonal reporter assays to identify drug modulators inhibitory towards PMP22 expression. A set of counter-screens was devised to address non-specific activity of the library. An ATP-dependent CellTiter-Glo assay (developed by Promega Corp) was utilized to control cell viability. In addition, biochemical Fluc enzyme assay was performed to assess direct inhibition of the Fluc enzymatic activity. References Hai, M., Muja, N., DeVries, G.H., Quarles, R.H. and Patel, P.I. Comparative analysis of Schwann cell lines as model systems for myelin gene transcription studies. J Neurosci Res, 2002. 69(4): pp 497-508 Huang, R., Southall, N., Wang, Y., Yasgar A., Shinn P., Jadhav, A. , Nguyen, D.-T. and Austin, C.P., The NCGC pharmaceutical collection: a comprehensive resource of clinically approved drugs enabling repurposing and chemical genomics. Sci Transl Med, 2011. 3(80): p. 80ps16.
S16 Schwann cell PMP22 intronic element beta-lactamase assay The beta-Lac-expressing S16 cells were seeded in black clear-bottom 1536 well plates at between 500-750 cells/6uL in DMEM medium containing 10% FBS, w/o phenol red. After overnight incubation at 37 degree Celsius/5% C02, 23 nL of compounds or DMSO were delivered to each well using a pin tool, followed by 24h-incubation at 37 degree Celsius/5% C02. Then one microl of LiveBLAzer FRET B/G detection mix (Invitrogen) was added to each well. An EnVision plate reader (PerkinElmer) was used to detect the dual beta-Lac output composed of fluorescence at 460nm for beta-Lac expression and FRET at 535nm for cell viability. The % signal at 535 nm was scaled to a full range of DMSO and zero and then normalized using the maximum response observed in the screen as 100% activity. The % signal at 460nm was normalized to the average readings of potassium clavulanate (a positive control) - treated cells relative to DMSO-treated cells (0% Activity). The concentration-effect curves were then classified based on curve quality (r2), response magnitude and degree of measured activity.
As for `c1ccc2c(c1)OCC(CN1CCCCC1)O2` (stereo not given), the ratio activity, negative = inhibition was 1.83%. For the compound `COc1ccccc1N1CCN(CCCC(=O)c2ccc(F)cc2)CC1`, the ratio activity, negative = inhibition was -14.3%.

Take `CCC(Cc1c(I)cc(I)c(O)c1I)C(=O)O` (stereo not given): the ratio activity, negative = inhibition was 3.55%. Then `C=CC(C)(O)CC/C=C(\C)CCC=C(C)C` (stereo not given), with -13.1% (active); and `COc1ccc2nc(NC(=O)Nc3ccccc3)sc2c1`, with -14.6%. Then `Cc1c(C)c2c(c(C)c1OC(=O)CCC(=O)O)CC[C@@](C)(CCC[C@H](C)CCC[C@H](C)CCCC(C)C)O2`, with -15.1%; and `F[Si-2](F)(F)(F)(F)F`, with 7.11%; and `Cc1ccccn1`, with -0.827%. Then `CC(C)NCC(O)COc1ccccc1-n1cccc1` (stereo not given), with -5.07%. With `Nc1ncnc2c1ncn2CCOCP(=O)(O)O`, the ratio activity, negative = inhibition was 0.57%.

`C[Si](C)(C)O[Si](C)(C)C`: the ratio activity, negative = inhibition is -0.118%. In the case of `NC(=O)CC[C@@H]1NC(=O)[C@H](Cc2ccccc2)NC(=O)[C@H](Cc2ccc(O)cc2)NC(=O)[C@@H](N)CSSC[C@@H](C(=O)N2CCC[C@H]2C(=O)N[C@@H](CCCN=C(N)N)C(=O)NCC(N)=O)NC(=O)[C@H](CC(N)=O)NC1=O`, the ratio activity, negative = inhibition is -1.23%.

On to `Cc1cccc(C)c1NC(=O)NC1=CCCN1C`, for which the ratio activity, negative = inhibition was 3.11%. The same measure for `CNC(=O)OCc1cccc(COC(=O)NC)n1`: -18.3%.

With `CCCCC`, the ratio activity, negative = inhibition was 1.47%. The same measure for `COc1ccc(/C=N/NC(=O)c2ccncc2)c(C(=O)O)c1OC`: 4.12%. Take `CC1CCC(NC(=O)N(CCCl)N=O)CC1` (stereo not given): the ratio activity, negative = inhibition was 2.89%. The same measure for `O=C1NCCN1c1ncc([N+](=O)[O-])s1`: 1.39% [at 17.1 µM]; for `N=C(N)n1cccn1`: -0.887%. The same measure for `CO`: 1.83%. `NC(=S)NS(=O)(=O)c1ccc(N)cc1`: the ratio activity, negative = inhibition was -12.7% (active). Then `CCN(CC)CCOc1ccc2nc(N(C)C)sc2c1`, with 0.178%. The same measure for `Nc1ccc(N=Nc2ccccc2)c(N)n1`: 0.697%. The same measure for `CC(/C=C/C=C(\C)C(=O)O[C@@H]1O[C@H](CO[C@@H]2O[C@H](CO)[C@@H](O)[C@H](O)[C@H]2O)[C@@H](O)[C@H](O)[C@H]1O)=C\C=C\C=C(C)\C=C\C=C(/C)C(=O)O[C@@H]1O[C@H](CO[C@@H]2O[C@H](CO)[C@@H](O)[C@H](O)[C@H]2O)[C@@H](O)[C@H](O)[C@H]1O`: 3.54%; for `CC(C)c1nc(N(C)S(C)(=O)=O)nc(-c2ccc(F)cc2)c1/C=C/C(O)CC(O)CC(=O)O` (stereo not given): 3.3%.

For the compound `CC(C)(C)c1ccc2c(S(=O)(=O)O)c(C(C)(C)C)ccc2c1`, the ratio activity, negative = inhibition is -0.38%. The same measure for `CC[C@H]1OC(=O)[C@H](C)[C@@H](O[C@H]2C[C@@](C)(OC)[C@@H](O)[C@H](C)O2)[C@H](C)[C@@H](O[C@@H]2O[C@H](C)C[C@H](N(C)C)[C@H]2O)[C@](C)(O)C[C@@H](C)CN(C)[C@H](C)[C@@H](O)[C@]1(C)O`: -5.31%; for `CCCCCc1ccc(C)cc1O`: 4.39%. The same measure for `NCCN`: -0.354%; for `O=C1c2ccccc2C(=O)C1c1ccc(Cl)cc1`: -9.28%; for `OC[C@H]1O[C@@H]2O[C@H]3[C@H](O)[C@@H](O)[C@@H](O[C@H]4[C@H](O)[C@@H](O)[C@@H](O[C@H]5[C@H](O)[C@@H](O)[C@@H](O[C@H]6[C@H](O)[C@@H](O)[C@@H](O[C@H]7[C@H](O)[C@@H](O)[C@@H](O[C@H]1[C@H](O)[C@H]2O)O[C@@H]7CO)O[C@@H]6CO)O[C@@H]5CO)O[C@@H]4CO)O[C@@H]3CO`: 1.18%. As for `Oc1ccc(Cl)c2c1CCC2`, the ratio activity, negative = inhibition is -4.38%. `FC(F)(F)C(F)(F)C(F)(F)C(F)(F)C(F)(F)F`: the ratio activity, negative = inhibition is 0%. Then `CSCCC(N)C(=O)O` (stereo not given), with 5.55%; and `FC(F)(F)C(F)(F)C(F)(F)C(F)(F)C(F)(F)C(F)(F)F`, with 0.234%; and `C/C(=C\C(=O)OCCCCCCCCC(=O)O)C[C@@H]1OC[C@H](C[C@@H]2O[C@H]2[C@@H](C)[C@H](C)O)[C@@H](O)[C@H]1O`, with 0.0634%. Then `O=C(OCc1ccccc1)c1ccc(O)cc1`, with -2.42%; and `OC1OC[C@@H](O)[C@H](O)[C@@H]1O` (stereo not given in full), with 0.472%. Then `C=CCN1CCCC1CNC(=O)c1cc(S(N)(=O)=O)cc(OC)c1OC` (stereo not given), with 1.62%. `COc1ccc(-c2noc(CC(=O)O)c2-c2ccc(OC)cc2)cc1`: the ratio activity, negative = inhibition is -1.01%.
